Experiment [1] is described as follows: Cell Viability - LYMP2-021 (AID 974).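 Further: compound exposure lasts 24 hours at 37 °C; nearly all actives have a fitted effect of over 55% in size.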 Further: potency means the concentration at half of the fitted maximal effect. The settings on record: LYMP2-021 lymphoblastoid cells viability; series mostly up to 92.2 µM. In outline:
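Plate 2500 lymphoblastoid cells per well and incubate 5 hr at 37 C. Add compounds over a concentration range and incubate 24 hr at 37 C. Add CellTiter-Glo, wait 30 min at room temperature, read luminescence.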

Experiment [2] is described as follows: Cell Viability - LYMP2-025 (AID 976). Further: potency means the concentration at half of the fitted maximal effect. The settings on record: LYMP2-025 lymphoblastoid cell viability; series mostly up to 92.2 µM. The method in brief:
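Seed 2500 LYMP2-025 cells/well; 5 hr at 37 C; add compound; 24 hr at 37 C; add CellTiter-Glo; 30 min RT; read luminescence. AC50 from Hill-modelled concentration-response.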

Experiment [3] is described as follows: Cell Viability - LYMP2-002 (AID 977).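 Further: compound exposure lasted 24 h at 37 °C.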 Further: potency means the concentration at half of the fitted maximal effect. As to conditions: LYMP2-002 lymphoblastoid cell viability, qHTS; series mostly up to 92.2 µM. In outline: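 Cytotoxicity is scored as concentration-dependent loss of cellular ATP in a human lymphoblastoid line after 24 hr compound treatment at 37 C. AC50 is obtained by modelling concentration-response data with the Hill equation.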
For orientation: In qHTS, concentration-response curves come from the screen itself.

The nature of experiment [4]: Cell Viability - LYMP2-006 (AID 978). Further: nearly all actives have a fitted effect of over 60% in size. Further: potency means the concentration at half of the fitted maximal effect. As to conditions: LYMP2-006 lymphoblastoid cell viability, qHTS; series mostly up to 92.2 µM. The method in brief:
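Human lymphoblastoid cells, 2500 per well, were preincubated 5 hr at 37 C, then exposed to compounds for 24 hr at 37 C in complete medium. Viability was read as intracellular ATP by CellTiter-Glo luminescence; AC50 from Hill-equation fits of qHTS concentration-response data.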

Experiment [5] can be described thus: Cell Viability - LYMP2-008 (AID 980). Further: nearly all actives have a fitted effect of over 60% in size. Further: potency means the concentration at half of the fitted maximal effect. The settings on record: LYMP2-008 lymphoblastoid cell viability, qHTS; series mostly up to 92.2 µM. The method in brief: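 qHTS, human lymphoblastoid line, 2500 cells/well; 5 hr preincubation, 24 hr compound, 37 C. CellTiter-Glo ATP luminescence. AC50 via Hill equation. Tetraoctylammonium bromide positive control.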
A short description of experiment [6]: Cell Viability - LYMP2-010 (AID 981). Further: nearly all actives have a fitted effect of over 55% in size. Further: potency means the concentration at half of the fitted maximal effect. As to conditions: LYMP2-010 lymphoblastoid cell viability, qHTS; series mostly up to 92.2 µM. In outline:
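Luminescent ATP signal (CellTiter-Glo) served as the viability read-out. Cells of the human lymphoblastoid line were treated with compound over a concentration range for 24 hours at 37 C, and AC50 values came from Hill-equation modeling.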

The nature of experiment [7]: Cell Viability - LYMP2-012 (AID 982).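 Further: cellular ATP by luciferase luminescence where a drop means cytotoxicity; cells exposed to compound for one day before reading; nearly all actives have a fitted effect of over 55% in size.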 Further: potency means the concentration at half of the fitted maximal effect. As to conditions: LYMP2-012 lymphoblastoid cell viability qHTS; series mostly up to 92.2 µM.
A short description of experiment [8]: Cell Viability - LYMP2-014 (AID 983). Further: nearly all actives have a fitted effect of over 50% in size. Further: potency means the concentration at half of the fitted maximal effect. As to conditions: LYMP2-014 lymphoblastoid cells, viability qHTS; series mostly up to 92.2 µM. In outline: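 Luminescent ATP signal (CellTiter-Glo, 30 min at room temperature) serves as the viability read-out after 24 hr compound exposure at 37 C. Cells were seeded at 2500 per well and settled 5 hr beforehand.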
The nature of experiment [9]: Cell Viability - LYMP2-016 (AID 984). Further: nearly all actives have a fitted effect of over 55% in size. Further: potency means the concentration at half of the fitted maximal effect. As to conditions: LYMP2-016 lymphoblastoid cell viability, qHTS; series mostly up to 92.2 µM. The method in brief: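 Human lymphoblastoid cells (LYMP2-016), 2500/well in complete medium, preincubated 5 hr at 37 C, then compound-treated 24 hr at 37 C. Intracellular ATP read by CellTiter-Glo luminescence after 30 min at room temperature; AC50 from Hill-equation concentration-response fits.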

Experiment [10] can be described thus: Cell Viability - LYMP2-020 (AID 986). Further: nearly all actives have a fitted effect of over 55% in size. Further: potency means the concentration at half of the fitted maximal effect. The settings on record: series mostly up to 92.2 µM. In outline: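 Luminescent ATP signal (CellTiter-Glo, 30 min at room temperature) is the read-out after 24 h compound treatment of lymphoblastoid cells at 37 C. AC50 values come from Hill-equation fits across concentrations.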
Experiment [11] can be described thus: Cell Viability - LYMP2-024 (AID 988). Further: nearly all actives have a fitted effect of over 60% in size. Further: potency means the concentration at half of the fitted maximal effect. As to conditions: LYMP2-024 lymphoblastoid cell viability; series mostly up to 92.2 µM. The method in brief:
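Steps: seed 2500 cells/well, 5 hr 37 C; add compound, 24 hr 37 C; add CellTiter-Glo, 30 min room temperature; read luminescence. AC50 derived by Hill modelling of concentration-dependent ATP loss.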

Experiment [12] can be described thus: Cell Viability - LYMP2-026 (AID 989). Further: nearly all actives have a fitted effect of over 50% in size. Further: potency means the concentration at half of the fitted maximal effect. The settings on record: LYMP2-026 lymphoblastoid cell viability, qHTS; series mostly up to 92.2 µM. The method in brief:
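Luminescent ATP signal (CellTiter-Glo, 30 min room temperature) measures viable lymphoblastoid cells after 24 hr compound treatment at 37 C. Decreased ATP reflects acute toxicity; AC50 values come from Hill-equation modeling.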

A short description of experiment [13]: Cell Viability - LYMP1-002 - Assay at 24 hr (AID 993). Further: potency means the concentration at half of the fitted maximal effect. As to conditions: LYMP1-002 lymphoblastoid cells viability; series mostly up to 92.2 µM. The method in brief: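 Cells plated 2500/well, 5 hr 37 C; compounds added, 24 hr 37 C; CellTiter-Glo added, 30 min RT; luminescence read. Tetraoctylammonium bromide positive control. Hill-equation AC50.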
Experiment [14] can be described thus: Cell Viability - LYMP1-002 - Assay at 40 hr (AID 994). Further: nearly all actives have a fitted effect of over 60% in size. Further: potency means the concentration at half of the fitted maximal effect. As to conditions: LYMP1-002 lymphoblastoid cell viability; series mostly up to 92.2 µM. In outline: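 Luminescent ATP signal served as the viability readout, with decreases taken as toxicity. Cells were treated with compounds across a concentration range for 40 hours at 37 C, and AC50 values came from standard Hill modeling.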

Another experiment deals with CP286. The experiment can be described thus: qHTS profiling for inhibitors of Plasmodium falciparum proliferation (AID 504749). Further: nearly all actives have a fitted effect of over 60% in size. Further: potency means the concentration at half of the fitted maximal effect. As to conditions: P. falciparum in erythrocytes, SYBR Green DNA, 72 h; series mostly up to 28.7 µM. The method in brief:
(§1)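 Infected RBCs, 0.3% parasitemia/2.5% Hct final; cpd 72 h, 37 C, 5% CO2; lysis buffer with saponin/triton/SYBR Green I, o/n RT dark; FI 485/535; norm. to artemisinin (0.29 uM) and DMSO.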

Another experiment relates to CP335. The experiment is described as above. The settings on record: P. falciparum in erythrocytes, SYBR Green DNA, 72 h; series mostly up to 28.7 µM. In outline: as §1
Experiment [15] has as its target Guanine nucleotide-binding protein G(i) subunit alpha-1 (Homo sapiens) (UniProt P63096). In words: qHTS Assay for Inhibitors of RGS12 GoLoco Motif Activity (Green Fluorophore) (AID 879).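 Further: negative values mean loss of peptide binding seen as reduced polarization.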 The settings on record: Galphai1/FITC-RGS12 GoLoco peptide, fluorescence polarization; series mostly up to 57.1 µM. The method in brief: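 Fluorescence polarization assay: 50 nM Gαi1 with 10 nM FITC-labeled RGS12 GoLoco peptide in 10 mM Tris pH 7.5, 150 mM NaCl, 0.1 mM GDP, 0.05% NP40, 10 min at room temperature with compound.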

The nature of experiment [16]: qHTS Assay for Identification of Small Molecule Agonists for Thrombopoietin (TPO) Signaling Pathway (AID 917). The settings on record: TPO signaling pathway reporter cells, agonist qHTS, stimulated with TPO at its EC50; series mostly up to 38.5 µM. The method in brief:
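Murine Ba/F3 cells stably expressing human TPO receptor and a Glycoprotein IIb promoter–luciferase reporter were IL-3-starved overnight, then treated with compounds plus TPO (26 pM final, its EC50) for 24 hrs at 37 C; luminescence was read.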

In experiment [17] the target is Pyruvate kinase (Leishmania mexicana) (UniProt Q27686). In words: qHTS Validation Assay for Inhibitors of Leishmania Mexicana Pyruvate Kinase (AID 945). The settings on record: purified L. mexicana pyruvate kinase, enzyme activity, E451W mutant enzyme; series mostly up to 57.5 µM. In outline:
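Luminescent ATP detection (PKLight) after a 1 h room-temperature reaction of 0.2 nM LmPYK E451W mutant with 0.5 mM PEP and 0.1 mM ADP at pH 7.2. Activity is normalized to DMSO-only control wells.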

The target in experiment [18] is Pyruvate kinase PKM (Homo sapiens) (UniProt P14618). In words: qHTS Assay for Activators of Human Muscle Pyruvate Kinase (AID 954; active means well fitted curve in the direction sought with a large enough effect, not every such curve was filed as active). The settings on record: purified human muscle pyruvate kinase, luciferase-coupled luminescence, 1 h; series mostly up to 57.5 µM. The method in brief: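 Purified human PKM2 (0.1 nM) with 0.5 mM PEP (Km) and 0.1 mM ADP in 50 mM imidazole pH 7.2, KCl, MgCl2, 1 h at room temperature; ATP formed read by coupled luciferase luminescence. Normalized to no-enzyme/110 uM thiadiazolimine inhibition; 0.3 nM enzyme column for activation.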

The structures appear in SMILES notation. Records with an inconclusive call do not appear. Activity calls are given as the source filed them. Unless noted, the call rests on the fitted dose curve; in most records, active means well fitted curve in the direction sought with a large enough effect; inconclusive means small, poorly fitted or top-dose-only effect, or another doubt; inactive means no such curve, though single readings can be large; an effect the other way counts as inactive or inconclusive.

Drawing on PubChem BioAssay (NCATS), this text covers Potency and outcome for seven compounds.

Sequence of Guanine nucleotide-binding protein G(i) subunit alpha-1 (Homo sapiens) (P63096 whole entry, looked up): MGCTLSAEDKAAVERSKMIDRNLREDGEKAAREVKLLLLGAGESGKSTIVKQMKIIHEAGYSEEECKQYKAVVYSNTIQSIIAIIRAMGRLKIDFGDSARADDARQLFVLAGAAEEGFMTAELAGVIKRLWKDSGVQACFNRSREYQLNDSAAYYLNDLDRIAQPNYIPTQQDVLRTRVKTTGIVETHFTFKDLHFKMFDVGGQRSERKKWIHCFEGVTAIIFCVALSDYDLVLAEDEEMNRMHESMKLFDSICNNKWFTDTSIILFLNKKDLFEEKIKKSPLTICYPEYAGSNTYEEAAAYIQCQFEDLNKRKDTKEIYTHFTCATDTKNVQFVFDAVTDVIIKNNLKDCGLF
Sequence of Pyruvate kinase (Leishmania mexicana) (Q27686 2-499 E452W): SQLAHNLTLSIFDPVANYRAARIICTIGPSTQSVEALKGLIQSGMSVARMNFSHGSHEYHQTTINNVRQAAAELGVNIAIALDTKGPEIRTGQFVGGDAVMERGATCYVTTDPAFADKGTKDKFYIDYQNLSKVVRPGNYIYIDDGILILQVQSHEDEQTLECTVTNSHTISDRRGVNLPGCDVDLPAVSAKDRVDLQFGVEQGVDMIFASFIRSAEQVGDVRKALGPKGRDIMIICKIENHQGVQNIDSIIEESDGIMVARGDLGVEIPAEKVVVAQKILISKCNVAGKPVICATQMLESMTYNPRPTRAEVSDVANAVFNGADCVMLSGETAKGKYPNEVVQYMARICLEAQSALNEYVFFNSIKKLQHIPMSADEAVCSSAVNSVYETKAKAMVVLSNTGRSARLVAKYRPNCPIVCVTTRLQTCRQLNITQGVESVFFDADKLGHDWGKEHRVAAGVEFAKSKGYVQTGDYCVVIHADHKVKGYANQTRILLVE
Sequence of Pyruvate kinase PKM (Homo sapiens) (P14618 whole entry, looked up): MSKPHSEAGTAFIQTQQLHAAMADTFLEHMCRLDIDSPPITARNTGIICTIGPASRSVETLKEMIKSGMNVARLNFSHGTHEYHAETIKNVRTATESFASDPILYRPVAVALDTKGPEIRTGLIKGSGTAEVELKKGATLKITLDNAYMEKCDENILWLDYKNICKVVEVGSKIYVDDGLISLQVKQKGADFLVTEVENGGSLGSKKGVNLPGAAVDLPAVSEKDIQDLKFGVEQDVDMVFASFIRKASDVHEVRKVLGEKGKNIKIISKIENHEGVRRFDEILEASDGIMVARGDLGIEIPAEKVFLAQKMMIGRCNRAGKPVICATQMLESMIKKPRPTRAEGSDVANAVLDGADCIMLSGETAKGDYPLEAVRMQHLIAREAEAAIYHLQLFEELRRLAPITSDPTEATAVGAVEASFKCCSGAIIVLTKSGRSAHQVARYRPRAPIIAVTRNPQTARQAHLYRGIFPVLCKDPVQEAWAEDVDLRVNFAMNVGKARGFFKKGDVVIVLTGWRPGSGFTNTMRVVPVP

For `CC(CCC(=O)O)(c1ccc(O)cc1)c1ccc(O)cc1`, the Potency entry in experiment [1], in experiment [2], in experiment [3], in experiment [4], in experiment [5] and in experiment [6] was “inactive” each time. Further, the Potency entry in experiment [7], in [8], in experiment [9], in experiment [10], in [11] and in [12] was “inactive” throughout. In addition, the Potency result in experiment [13] and in [14] was “inactive” throughout.
As to `N=C1C=CC(=C(c2ccc(N)cc2)c2ccc(N)cc2)C=C1`, the Potency was 7.94 µM (active) in experiment [1]; 10 µM (active) in [2]; 7.94 µM (active) in experiment [3]; 10 µM (active) in experiment [4]; 7.94 µM (active) in experiment [5]; 7.94 µM (active) in [6]. Further, the Potency in [7] is 7.94 µM (active); in experiment [8], 7.94 µM (active); in experiment [9] it was 7.94 µM (active); in experiment [10], 3.98 µM (active); in experiment [11] it was 7.94 µM (active); in [12], 7.94 µM (active). In addition, the Potency is 12.6 µM (active) in experiment [13] and 15.8 µM (active) in experiment [14].
As to `OC[C@H](S)CS`, the Potency is 3.16 µM (active) in the experiment with CP286 and 3.38 µM (active) with CP335.
For `CC[C@H]1C(=O)OC[C@H]1Cc1cncn1C`, the compound was classed as inactive in experiment [15], in experiment [16], in experiment [17] and in experiment [18].
As for `N=c1ccn2c(n1)O[C@@H]1[C@@H](O)[C@H](CO)O[C@H]12`, the result in experiment [15] and in experiment [17] was inactive.
Take `Cc1nnc(SCC2=C(C(=O)O)N3C(=O)[C@@H](NC(=O)Cn4cnnn4)[C@@H]3SC2)s1`: the result in experiment [16] and in [18] was inactive.
Regarding `COc1cc2nc(N(C)CCCNC(=O)[C@@H]3CCCO3)nc(N)c2cc1OC`, the Potency entry with CP286 and in the experiment on CP335 was “inactive” throughout.
